About 79,000 compounds went through this panel and 15% of them were active in at least one assay; those are over-represented in the sample as a whole. The source made the active and inactive calls. Rule as the data show it: active = growth inhibition above about 70%; inactive = the rest.
Experiments:
[1] = NCI Yeast Anticancer Drug Screen. Data for the rad52 strain (AID 147);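 also: 0% = growth of vehicle-treated control cultures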; details: S. cerevisiae rad52 mutant growth inhibition, active compounds read high
In short: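 Yeast strain carrying a DNA damage repair alteration was exposed to test compounds. Growth inhibition was measured relative to vehicle-treated controls.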

[2] = NCI Yeast Anticancer Drug Screen. Data for the wt1 strain (AID 149);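 also: 0% = growth of vehicle-treated wt1 cultures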; details: S. cerevisiae wt1 strain (SPY 50644) growth inhibition, active compounds read high
In short: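 Compounds are added to wt1 yeast cultures. Growth is then measured. Inhibition is expressed relative to vehicle-treated controls.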

[3] = NCI Yeast Anticancer Drug Screen. Data for the rad50EPP+ strain (AID 151);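 also: 0% = growth of vehicle-treated control cultures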; details: S. cerevisiae rad50 mutant strain, active compounds read high
In short: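 Yeast strain carrying rad50 alteration (rad50EPP+) exposed to compounds; growth inhibition measured relative to vehicle-treated controls.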

[4] = NCI Yeast Anticancer Drug Screen. Data for the mgt1 strain (AID 153); details: S. cerevisiae mgt1 mutant growth inhibition, active compounds read high
In short: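 Yeast mgt1 strain (DNA repair/cell-cycle alteration panel) exposed to compounds; growth inhibition measured relative to vehicle-treated controls.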

[5] = NCI Yeast Anticancer Drug Screen. Data for the rad50 strain (AID 155);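 also: 0% = growth of vehicle-only cultures of the same strain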; details: S. cerevisiae rad50 strain growth inhibition, active compounds read high
In short: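 Inhibition values express reduced yeast growth in compound-treated cultures relative to vehicle-treated controls.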

[6] = NCI Yeast Anticancer Drug Screen. Data for the mec2-1 strain (AID 157); details: S. cerevisiae mec2-1 strain, active compounds read high
In short: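 mec2-1 yeast strain, carrying an alteration in DNA damage repair or cell cycle control, was exposed to compounds; growth inhibition was measured relative to vehicle-treated controls.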

[7] = NCI Yeast Anticancer Drug Screen. Data for the rad14 strain (AID 159);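 also: 0% = growth of vehicle-treated control cultures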; details: S. cerevisiae rad14 strain growth inhibition, active compounds read high
In short: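 A mutant yeast strain defective in DNA damage repair is treated with compound; inhibition of its growth is scored against untreated, vehicle-exposed cultures.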

[8] = NCI Yeast Anticancer Drug Screen. Data for the sgs1 mgt1 strain (AID 161);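 also: 0% = growth of cultures given vehicle only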; details: S. cerevisiae sgs1 mgt1 strain, active compounds read high
In short: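 This yeast growth screen uses a strain with defined DNA-repair lesions; compound-treated growth is compared with vehicle-treated growth.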

[9] = NCI Yeast Anticancer Drug Screen. Data for the CLN2oe strain (AID 163);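 also: 0% = growth of vehicle-only control cultures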; details: S. cerevisiae CLN2oe strain, active compounds read high
In short: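 Yeast cells carrying a defined cell-cycle control alteration were exposed to test compounds. Growth inhibition was scored against vehicle-treated control cultures.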

[10] = NCI Yeast Anticancer Drug Screen. Data for the cln2 rad14 strain (AID 165);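 also: 0% = growth equal to vehicle treated cultures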; details: S. cerevisiae cln2 rad14 strain, active compounds read high
In short: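 Yeast carrying cln2 and rad14 alterations (cell cycle control and DNA damage repair) were exposed to compounds. Growth inhibition was measured against vehicle-treated controls.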

[11] = NCI Yeast Anticancer Drug Screen. Data for the bub3 strain (AID 167); details: S. cerevisiae bub3 mutant strain, active compounds read high
In short: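 Steps: expose the mutant yeast strain to compound; grow alongside vehicle-treated cultures; measure growth; express inhibition against the vehicle cultures.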

[12] = NCI Yeast Anticancer Drug Screen. Data for the wt2 strain (AID 169);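 also: 0% = growth of vehicle-treated yeast cultures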; details: S. cerevisiae wt2 strain growth inhibition, active compounds read high
In short: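 Yeast cells were exposed to test compounds, and growth inhibition was measured relative to vehicle-treated controls.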

[13] = NCI Yeast Anticancer Drug Screen. Data for the mlh1 strain (AID 171);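 also: 0% = growth of vehicle-treated control cultures of the same strain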; details: S. cerevisiae mlh1 strain growth inhibition, active compounds read high
In short: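 Yeast carrying a defined genetic alteration in DNA damage repair or cell cycle control were exposed to test compounds. Growth inhibition was measured relative to vehicle-treated controls.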

[14] = NCI Yeast Anticancer Drug Screen. Data for the sgs1 strain (AID 173);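 also: 0% = growth of vehicle-only control cultures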; details: S. cerevisiae sgs1 mutant, active compounds read high
In short: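 Yeast mutant strains carrying defined defects in DNA damage repair or cell cycle control were exposed to test compounds. Growth inhibition was scored against vehicle-treated controls.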

[15] = NCI Yeast Anticancer Drug Screen. Data for the mlh1 rad18 strain (AID 175); details: S. cerevisiae mlh1 rad18 strain growth inhibition, active compounds read high
In short: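 Growth inhibition of the yeast strain was measured after compound exposure and expressed relative to vehicle-treated controls. The strain carries defined defects in DNA damage repair.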

[16] = NCI Yeast Anticancer Drug Screen. Data for the rad18 strain (AID 177); details: S. cerevisiae rad18 mutant growth inhibition, active compounds read high
In short: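 Yeast carrying a defined DNA damage repair alteration were exposed to compounds. Growth inhibition was expressed relative to vehicle-treated controls.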

[17] = at 5.0 µM (retest, dose inferred, filed as 0.5)
[18] = at 50.0 µM (retest, dose inferred, filed as 5.0)

Measured: growth inhibition

CO[C@H]1C[C@](C)(O)Cc2cc3c(c(O)c21)C(=O)c1c(O)cc2c(c1C3=O)O[C@@H]1O[C@@]2(C)[C@H](O)[C@@H](N(C)C)[C@@H]1O
active: [1]; at 100.0 µM 87% | [5]; at 33.0 µM 72% | [5]; [18] 75% | [5]; at 100.0 µM 85% | [15]; at 50.0 µM 73.2%
inactive: [1]; at 1.2 µM -22% | [1]; at 3.7 µM -13% | [1]; at 11.0 µM 5% | [1]; at 33.0 µM 60% | [2]; at 1.2 µM -38% | [2]; at 3.7 µM -38% | [2]; at 11.0 µM -39% | [2]; at 33.0 µM -44% | [2]; at 100.0 µM -37% | [3]; at 1.2 µM -28% | [3]; at 3.7 µM -5% | [3]; at 11.0 µM -9% | [3]; at 33.0 µM -12% | [3]; at 100.0 µM 33% | [4]; at 1.2 µM -28% | [4]; at 3.7 µM -23% | [4]; at 11.0 µM -19% | [4]; at 33.0 µM -22% | [4]; at 100.0 µM -32% | [5]; at 1.2 µM -44% | [5]; at 3.7 µM -7% | [5]; [17] -11% | [5]; at 11.0 µM 17% | [5]; at 50.0 µM 20.9% | [6]; at 1.2 µM -19% | [6]; at 3.7 µM -7% | [6]; [17] -3% | [6]; at 11.0 µM -21% | [6]; at 33.0 µM -4% | [6]; [18] -11% | [6]; at 50.0 µM -11.2% | [6]; at 100.0 µM -6% | [7]; at 1.2 µM -32% | [7]; at 3.7 µM -44% | [7]; at 11.0 µM -63% | [7]; at 33.0 µM -53% | [7]; at 100.0 µM -51% | [8]; [17] -16% | [8]; [18] -1% | [8]; at 50.0 µM 14.3% | [9]; at 1.2 µM -11% | [9]; at 3.7 µM -29% | [9]; at 11.0 µM -8% | [9]; at 33.0 µM -14% | [9]; at 100.0 µM -33% | [10]; [17] 25% | [10]; [18] 31% | [10]; at 50.0 µM 21.9% | [11]; at 1.2 µM -15% | [11]; at 3.7 µM -11% | [11]; [17] -2% | [11]; at 11.0 µM -30% | [11]; at 33.0 µM -31% | [11]; [18] 15% | [11]; at 50.0 µM -10.6% | [11]; at 100.0 µM -20% | [12]; at 1.2 µM -19% | [12]; at 3.7 µM -21% | [12]; at 11.0 µM -26% | [12]; at 33.0 µM -19% | [12]; at 100.0 µM -12% | [13]; at 1.2 µM -42% | [13]; at 3.7 µM -38% | [13]; at 11.0 µM -14% | [13]; at 33.0 µM -36% | [13]; at 100.0 µM -22% | [14]; at 1.2 µM -28% | [14]; at 3.7 µM -28% | [14]; at 11.0 µM -24% | [14]; at 33.0 µM -7% | [14]; at 100.0 µM 2% | [15]; [17] -19% | [15]; [18] 0% | [16]; at 1.2 µM -27% | [16]; at 3.7 µM -27% | [16]; at 11.0 µM -29% | [16]; at 33.0 µM -27% | [16]; at 100.0 µM -18%

CCCCCCCCC/C=C/C=C/C(=O)NCC(=O)NC1C(O)C(O)C(Nc2ncnc3nc[nH]c23)OC1C(O)CO (stereo unspecified)
inactive: [1]; at 1.2 µM -19% | [1]; at 3.7 µM 11% | [1]; at 11.0 µM 10% | [1]; at 33.0 µM 69% | [1]; at 100.0 µM 67% | [2]; at 1.2 µM -41% | [2]; at 3.7 µM -23% | [2]; at 11.0 µM -27% | [2]; at 33.0 µM 33% | [2]; at 100.0 µM 20% | [3]; at 1.2 µM -19% | [3]; at 3.7 µM -17% | [3]; at 11.0 µM -15% | [3]; at 33.0 µM -36% | [3]; at 100.0 µM -48% | [4]; at 1.2 µM -33% | [4]; at 3.7 µM -22% | [4]; at 11.0 µM -14% | [4]; at 33.0 µM 43% | [4]; at 100.0 µM 39% | [5]; at 1.2 µM -53% | [5]; at 3.7 µM -47% | [5]; [17] 47% | [5]; at 11.0 µM -52% | [5]; at 33.0 µM -75% | [5]; at 50.0 µM 16.9% | [5]; at 100.0 µM -24% | [6]; at 1.2 µM -61% | [6]; at 3.7 µM -30% | [6]; [17] 9% | [6]; at 11.0 µM 14% | [6]; at 33.0 µM -11% | [6]; [18] 43% | [6]; at 50.0 µM 6.95% | [6]; at 100.0 µM -27% | [7]; at 1.2 µM -17% | [7]; at 3.7 µM -5% | [7]; at 11.0 µM -8% | [7]; at 33.0 µM 8% | [7]; at 100.0 µM 51% | [8]; [17] 2% | [8]; [18] -55% | [8]; at 50.0 µM 69.2% | [9]; at 1.2 µM 4% | [9]; at 3.7 µM 8% | [9]; at 11.0 µM 11% | [9]; at 33.0 µM 18% | [9]; at 100.0 µM -11% | [10]; [17] -1% | [10]; [18] -13% | [10]; at 50.0 µM 10.8% | [11]; at 1.2 µM -64% | [11]; at 3.7 µM -38% | [11]; [17] 5% | [11]; at 11.0 µM -58% | [11]; at 33.0 µM 5% | [11]; [18] -16% | [11]; at 50.0 µM 24.9% | [11]; at 100.0 µM 3% | [12]; at 1.2 µM 7% | [12]; at 3.7 µM 24% | [12]; at 11.0 µM 53% | [12]; at 33.0 µM 61% | [12]; at 100.0 µM 56% | [13]; at 1.2 µM -44% | [13]; at 3.7 µM -38% | [13]; at 11.0 µM -50% | [13]; at 33.0 µM 18% | [13]; at 100.0 µM -29% | [14]; at 1.2 µM -21% | [14]; at 3.7 µM 8% | [14]; at 11.0 µM 14% | [14]; at 33.0 µM 65% | [14]; at 100.0 µM 59% | [15]; [17] 20% | [15]; [18] 41% | [15]; at 50.0 µM 49.4% | [16]; at 1.2 µM -7% | [16]; at 3.7 µM 7% | [16]; at 11.0 µM 21% | [16]; at 33.0 µM 53% | [16]; at 100.0 µM 48%
active: [5]; [18] 83%
